Drawing on PubChem BioAssay (NCATS), this text covers Potency for 40 compounds.

Molecules are shown by their SMILES. Results filed as inconclusive are left out. A call without a number means that no potency is given here. The source made the active and inactive calls. Calls follow the shape of the dose curve; as a rule, active = well fitted curve in the direction sought with a large enough effect; inconclusive = small, poorly fitted or top-dose-only effect, or another doubt; inactive = no such curve, though single readings can be large or run the other way.

In this experiment the target is Ferritin light chain (Equus caballus) (UniProt P02791). The experiment in a line: qHTS Validation Assay for Identification of Novel General Anesthetics (AID 2323). Particulars: horse apoferritin, anesthetic-site fluorescent probe displacement; series mostly up to 76.9 µM. The text has this: Source: NIH Chemical Genomics Center [NCGC]
Sequence of Ferritin light chain (Equus caballus) (P02791 2-175 limits assumed): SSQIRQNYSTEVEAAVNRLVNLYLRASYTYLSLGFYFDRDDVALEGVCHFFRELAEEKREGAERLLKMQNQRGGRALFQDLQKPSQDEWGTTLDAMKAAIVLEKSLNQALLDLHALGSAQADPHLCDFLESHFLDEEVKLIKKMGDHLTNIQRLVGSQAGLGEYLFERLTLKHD
Assay Submitter: Roderic Eckenhoff, University of Pennsylvania
Screening Center PI: Christopher P. Austin, NIH
Probe Development: NIH Chemical Genomics Center [NCGC]
Anesthetic development has remained a largely empirical process. There are growing concerns about the cognitive effects of known general anesthetics and acceleration of the onset of neurodegenerative disease. The compounds' toxicity and multiple specific binding targets in the mammalian brain [4] has made them less attractive as drug leads. In this assay, a GABAergic mimetic model system, apoferritin and a profluorescent 1-aminoanthracene ligand (1-AMA), was used to construct a competitive binding assay for identification of novel general anesthetics. The assay was validated for 1-AMA using other known anesthetics, such as isoflurane (CID:3763) and propofol (CID: 4943), [6].
[1] S.L. Bianchi, T. Tran, C. Liu, S. Lin, Y. Li, J.M. Keller, R.G. Eckenhoff, and M.F. Eckenhoff, Brain and behavior changes in 12-month-old Tg2576 and nontransgenic mice exposed to anesthetics. Neurobiol Aging 29 (2008) 1002-10.
[2] Z. Xie, Y. Dong, U. Maeda, R.D. Moir, W. Xia, D.J. Culley, G. Crosby, and R.E. Tanzi, The inhalation anesthetic isoflurane induces a vicious cycle of apoptosis and amyloid beta-protein accumulation. J Neurosci 27 (2007) 1247-54.
[3] P. Honegger, and J.M. Matthieu, Selective toxicity of the general anesthetic propofol for GABAergic neurons in rat brain cell cultures. J Neurosci Res 45 (1996) 631-6.
[4] M.F. Eckenhoff, K. Chan, and R.G. Eckenhoff, Multiple specific binding targets for inhaled anesthetics in the mammalian brain. J Pharmacol Exp Ther 300 (2002) 172-9.
[5] C.A. Butts, J. Xi, G. Brannigan, A.A. Saad, S.P. Venkatachalan, R.A. Pearce, M.L. Klein, R.G. Eckenhoff, and I.J. Dmochowski, Identification of a fluorescent general anesthetic, 1-aminoanthracene. Proc Natl Acad Sci U S A 106 (2009) 6501-6.
[6] W.A. Lea, J. Xi, A. Jadhav, L. Lu, C.P. Austin, A. Simeonov, and R.G. Eckenhoff, A high-throughput approach for identification of novel general anesthetics. PLoS One 4 (2009) e7150.
Three uL of reagents (free 1-AMA (50% saturated solution of 1-aminoanthracene
in PBS) in columns 3, 4 as negative control and 1-AMA/apoferritin mixture (10 uM horse-spleen apoferritin in 50% saturated 1-aminoanthracene in PBS) in columns 1, 2, 5-48) was dispensed into 1536-well Greiner black assay plates. Compounds (23 nL) were transferred via Kalypsys pintool equipped with 1,536-pin array (10 nL slotted pins, V&P Scientific, San Diego, CA). Titration of the positive control, propofol, were delivered via pin transfer from separate control plates to the 2nd column of each assay plate. The starting concentration of the control, dissolved in DMSO, was at 160 mM, followed by two-fold dilution points in duplicate, for a total of 16 concentrations. The plates were incubated for 10 min at room temperature, and then read on an EnVision HTS multilabel reader (Perkin-Elmer, Waltham, MA) (end point read, 3 min/plate) using Fura2 BFP excitation filter (380 nm, bandwidth 10 nm) and fluorescein emission filter (535 nm, bandwidth 25 nm) set. A LANCE/DELFIA dichroic mirror with a cutoff wavelength at 400 nm was used to maximize signal accuracy and strength. Vehicle-only plates, with DMSO being pin-transferred to the entire column 5-48 compound area, were inserted uniformly at the beginning and the end of each library in order to monitor for and record any shifts in the background. Activity was computed as the normalized fluorescence response relative to free 1-AMA and 1-AMA/apoferritin complex values. Concentration-effect relationships were derived by using curve fitting algorithms developed in-house (http://ncgc.nih.gov/pub/openhts/). A four parameter Hill equation was fitted to the concentration-response data by minimizing the residual error between the modeled and observed responses.
In the case of `N=S(=O)(O)Cc1noc2ccccc12`, the Potency entry is “inactive”. As to `CCCn1c(=O)c2c(ncn2C)n(CCC)c1=O`, the Potency result is “inactive”. Then `N[C@@H](CCCC(=O)O)C(=O)O`, with “inactive”; and `CCCOC(=O)c1c(-c2ccccc2)nc(CC)c(C(=O)SCC)c1CCC`, with “inactive”; and `C#CC(N)CCC(=O)O` (stereo not given), with “inactive”. Take `CCC1(O)CC2CN(CCc3c([nH]c4ccccc34)[C@@](C(=O)OC)(c3cc4c(cc3OC)N(C=O)C3[C@]45CCN4CC=C[C@@](CC)([C@@H](OC(C)=O)[C@]3(O)C(=O)OC)[C@H]45)C2)C1` (stereo not given in full): the Potency result is “inactive”.

Regarding `O=c1[nH]c2ccccc2c2ccccc12`, the Potency entry is “inactive”. Then `N=C(N)c1ccc(N)cc1`, with “inactive”.

For the compound `N#Cc1cc2nc(O)c(O)nc2cc1[N+](=O)[O-]`, the Potency result is “inactive”. Then `NS(=O)(=O)c1cccc2c1c([N+](=O)[O-])cc1nc(O)c(O)nc12`, with “inactive”. As for `CCSC(=N)N`, the Potency entry was “inactive”. For `NCCCNCCCCNCCCN`, the Potency entry is “inactive”. For the compound `CC(C)(C)NCC(O)COc1cccc2[nH]c(=O)[nH]c12` (stereo not given), the Potency result is “inactive”. Consider `O=C(O)C1=CC(=C(c2ccc(O)c(C(=O)O)c2)c2ccc(O)c(C(=O)O)c2)C=CC1=O`, for which the Potency result was “inactive”. As to `CC(=O)NNC(=O)N1Cc2ccccc2Oc2ccc(Cl)cc21`, the Potency entry is “inactive”. The same measure for `NCC(O)C1CCCCCCC1` (stereo not given): “inactive”; for `C[N+](C)(C)CC=O`: “inactive”; for `COc1ccc2c(c1)c(CC(=O)O)c(C)n2Cc1ccc(Cl)cc1`: “inactive”. Then `Cn1cc(C(F)(F)F)nc1-c1ccc(OCC(O)CNCCOc2ccc(O)c(C(N)=O)c2)cc1` (stereo not given), with “inactive”; and `NC(N)=N[C@@H](CCC(=O)O)C(=O)O`, with “inactive”. The same measure for `Cc1cccc(C2CN(C)CCc3c2cc(O)c(O)c3Cl)c1` (stereo not given): “inactive”; for `CC(C)C[C@H](NC(=O)[C@H](O)[C@H](N)Cc1ccccc1)C(=O)O`: “inactive”.

`COC1(C2=NCCN2)COc2ccccc2O1` (stereo not given): the Potency entry was “inactive”. Then `Cc1ccc([N+](=O)[O-])cc1S(=O)(=O)N(C)C`, with “inactive”; and `COc1cc(CC(=O)O)ccc1O`, with “inactive”. The same measure for `CC(=O)O[C@H]1CC2(C)[C@@H](C[C@@H](O)[C@H]3[C@@]4(C)CC[C@@H](O)[C@@H](C)[C@@H]4CC[C@@]32C)C1=C(CCC=C(C)C)C(=O)O` (stereo not given in full): “inactive”; for `O=c1ccn([C@@H]2O[C@H](COP(=O)(O)OP(=O)(O)O)[C@@H](O)[C@H]2O)c(=O)[nH]1`: “inactive”. Consider `Cc1ccccc1/C=C/C1=NCCN1`, for which the Potency entry is “inactive”.

`N[C@@H](Cc1ccc(O)c(I)c1)C(=O)O`: the Potency entry is “inactive”.

`COc1ccc(C(=O)NCc2cccnc2)cc1C(=O)NCc1cccnc1`: the Potency entry was “inactive”.

As for `O=C(O)C1=CCCNC1`, the Potency result was “inactive”. `CC1C(=O)N(C)C(=O)c2nc[nH]c21` (stereo not given): the Potency entry is “inactive”. With `Cn1cc(C(=O)OCC2CCN(CCNS(C)(=O)=O)CC2)c2ccccc21`, the Potency result was “inactive”. The same measure for `CCCc1c(-c2ccc(O)cc2)nn(-c2ccc(O)cc2)c1-c1ccc(O)cc1`: “inactive”; for `CC1CCN=C(N)S1` (stereo not given): “inactive”. Then `Cc1cccc(C)c1OCC(N)C(C)C` (stereo not given), with “inactive”. Regarding `CC[C@@H]1Cc2cc(O)ccc2C2=C1c1ccc(O)cc1C[C@H]2CC`, the Potency result was “inactive”. Then `O=C(O)/C=C/c1ccc(O)c(O)c1`, with “inactive”; and `COC(=O)C(C)(N)Cc1ccc(O)cc1` (stereo not given), with “inactive”; and `Nn1nnc2ccccc21`, with “inactive”.
